# Assay results published in PubChem BioAssay (NCATS).
# A number with no mark means an inactive call. Inconclusive results are not listed. Active and inactive are the calls of the source. Unless noted, the call rests on the fitted dose curve; in most records, active means well fitted curve in either direction with a large enough effect (not every such curve was filed as active); inconclusive means small, poorly fitted or top-dose-only effect, or another doubt; inactive means flat fitted curve, though single readings scatter.
# Columns and labels:
# [1] = biological target: Lysosomal acid glucosylceramidase (Homo sapiens) (UniProt P04062); assay: Glucocerebrosidase-p2 (AID 348; in the data active means potency below about 10 µM; further: potency means the concentration at half of the fitted maximal effect); settings: purified GBA, blue fluorogenic substrate, 40 min
# Lysosomal acid glucosylceramidase (Homo sapiens), sequence (P04062 whole entry, looked up): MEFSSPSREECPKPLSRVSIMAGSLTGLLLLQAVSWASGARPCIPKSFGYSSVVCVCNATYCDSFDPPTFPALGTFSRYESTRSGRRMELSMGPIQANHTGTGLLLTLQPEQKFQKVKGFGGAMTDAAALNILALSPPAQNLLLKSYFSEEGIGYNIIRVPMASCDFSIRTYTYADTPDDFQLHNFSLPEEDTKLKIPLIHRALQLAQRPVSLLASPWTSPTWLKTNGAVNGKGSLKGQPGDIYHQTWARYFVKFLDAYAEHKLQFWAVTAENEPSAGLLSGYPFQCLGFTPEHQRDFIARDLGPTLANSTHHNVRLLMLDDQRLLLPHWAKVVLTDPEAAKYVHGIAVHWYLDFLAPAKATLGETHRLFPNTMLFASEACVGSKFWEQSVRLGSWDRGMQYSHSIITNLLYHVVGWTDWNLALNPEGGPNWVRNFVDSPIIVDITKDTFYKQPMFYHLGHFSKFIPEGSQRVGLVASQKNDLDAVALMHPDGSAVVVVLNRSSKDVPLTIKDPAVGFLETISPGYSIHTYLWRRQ
# Procedure, shortened: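 Normal human glucocerebrosidase (0.2 nM) with blue fluorogenic substrate (80 uM final) in citrate/phosphate pH 5.9 with 10mM sodium taurocholate, 0.01% tween-20; 40 min RT, NaOH/glycine stop; fluorescence Ex 365/Em 440; AC50 from a titration from 0.6 nM upwards.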
# [2] = AP1 Signaling Pathway (AID 357); settings: ME-180 AP-1-bla reporter, EGF-induced, beta-lactamase ratio, 5 h; at 7.69 µM (top of the series) unless noted;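 further: ME-180 reporter cells stimulated with EGF at its EC50 level; on the % scale 0 is the no-effect control and ±100 the full control effect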
# Procedure, shortened: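 First, ME-180 AP-1-bla cells were cultured overnight at 37 °C in low-serum Opti-MEM. Next, titrated compounds with EC50 EGF were incubated 5 hours. Finally, CCF4 was added for 2.5 hours and the 460/530 nm ratio recorded.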
# [3] = biological target: Cytochrome P450 1A2 (Homo sapiens) (UniProt P05177); assay: p450-cyp1a2 (AID 410; calls by dose curve; further: potency means the concentration at half of the fitted maximal effect;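 on activity change, negative = inhibition: -100% = full effect of reference inhibitor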); settings: recombinant CYP1A2, luciferin-ME demethylation, luminescence; series mostly up to 11.4 µM
# Cytochrome P450 1A2 (Homo sapiens), sequence (P05177 whole entry, looked up): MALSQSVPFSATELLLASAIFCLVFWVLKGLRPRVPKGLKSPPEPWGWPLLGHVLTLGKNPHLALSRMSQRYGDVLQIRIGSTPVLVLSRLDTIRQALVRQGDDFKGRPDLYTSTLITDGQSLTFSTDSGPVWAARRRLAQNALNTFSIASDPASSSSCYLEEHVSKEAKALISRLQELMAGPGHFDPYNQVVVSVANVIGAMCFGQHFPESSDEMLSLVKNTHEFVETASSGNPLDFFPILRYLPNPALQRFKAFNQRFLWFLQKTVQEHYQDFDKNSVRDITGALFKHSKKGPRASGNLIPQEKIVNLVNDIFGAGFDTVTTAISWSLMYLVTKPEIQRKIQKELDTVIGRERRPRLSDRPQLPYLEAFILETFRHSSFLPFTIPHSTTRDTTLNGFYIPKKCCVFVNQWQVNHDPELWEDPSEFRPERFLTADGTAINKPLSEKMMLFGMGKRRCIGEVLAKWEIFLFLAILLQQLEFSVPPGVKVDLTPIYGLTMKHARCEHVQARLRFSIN
# Procedure, shortened: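 Read-out is luminescence from luciferin produced by CYP1A2 demethylation of Luciferin-ME (100uM, at Km). Detection reagent stopped the 60 min NADPH-dependent reaction; signals were normalized to 57 uM furafylline.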
# [4] = Stat Signaling Pathway (AID 446); settings: ME-180 (cervical carcinoma) SIE beta-lactamase reporter, IL-6 stimulated, 5 h; at 7.69 µM (top of the series) unless noted;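 further: ME-180 cervical cancer cells given 40 pM IL-6 alongside compound; SIE-controlled beta-lactamase reporter measured as 460/530 nm FRET emission ratio; on the % scale 0 is the no-effect control and ±100 the full control effect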
# Procedure, shortened: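 Emission at 460 and 530 nm (excitation 405 nm) reports SIE-controlled beta-lactamase in ME-180 cells. Cells received compound with 40 pM IL-6 for 5 hrs at 37 C; data scaled between 300 pM IL-6 and 125 nM JAK-inhibitor controls.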
# [5] = biological target: Glucocorticoid receptor (Homo sapiens) (UniProt P04150); assay: GR-GFP Redistribution (AID 450;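 active means compounds whose dose series gives a full or clear partial fitted curve of increased nuclear translocation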; further: potency means the concentration at half of the fitted maximal effect); settings: U2OS GR-GFP nuclear translocation, laser cytometry, 2 h
# Glucocorticoid receptor (Homo sapiens), sequence (P04150 whole entry, looked up, the tested form may be a part): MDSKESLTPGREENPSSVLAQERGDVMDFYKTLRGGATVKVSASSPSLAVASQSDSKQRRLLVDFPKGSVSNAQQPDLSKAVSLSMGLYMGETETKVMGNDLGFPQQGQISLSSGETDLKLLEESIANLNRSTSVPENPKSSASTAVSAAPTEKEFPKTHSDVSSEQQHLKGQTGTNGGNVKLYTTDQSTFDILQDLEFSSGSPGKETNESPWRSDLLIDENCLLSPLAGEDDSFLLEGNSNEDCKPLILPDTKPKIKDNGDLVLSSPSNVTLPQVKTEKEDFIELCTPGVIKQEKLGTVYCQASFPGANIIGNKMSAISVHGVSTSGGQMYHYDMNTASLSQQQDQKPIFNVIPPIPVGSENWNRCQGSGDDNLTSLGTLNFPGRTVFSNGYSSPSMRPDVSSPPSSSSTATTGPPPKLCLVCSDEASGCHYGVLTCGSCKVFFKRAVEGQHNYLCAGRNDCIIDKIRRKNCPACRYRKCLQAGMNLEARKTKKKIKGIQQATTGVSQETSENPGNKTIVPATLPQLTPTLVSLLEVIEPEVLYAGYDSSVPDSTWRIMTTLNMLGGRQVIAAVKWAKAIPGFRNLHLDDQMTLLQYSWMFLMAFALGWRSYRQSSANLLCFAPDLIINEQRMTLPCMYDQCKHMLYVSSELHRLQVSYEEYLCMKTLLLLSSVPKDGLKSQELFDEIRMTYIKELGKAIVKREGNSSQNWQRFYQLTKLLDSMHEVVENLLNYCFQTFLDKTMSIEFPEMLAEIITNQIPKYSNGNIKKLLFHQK
# [6] = biological target: Glucocorticoid receptor (Homo sapiens) (UniProt P04150); assay: GR-EFC Redistribution (AID 451; calls by dose curve; further: potency means the concentration at half of the fitted maximal effect); settings: CHO-K1 GR-EFC translocation, beta-gal luminescence, 2 h
# Procedure, shortened: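 Translocation of GR-ED fusion to nuclear EA restores b-gal, read by luminescence after 1 h room-temperature detection. Engineered CHO-K1 biosensor cells, 1,000/well, exposed 2 h at 37 C to titrations up to 46 uM final.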
# [7] = biological target: Mitogen-activated protein kinase 10 (Mus musculus) (UniProt Q61831); assay: JNK3 AlphaScreen Assay (AID 530); settings: JNK3 lysate, c-Jun phosphorylation; series mostly up to 11.4 µM;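 further: kinase came from lysate of stimulated human HepG2 cells; signal reports phosphorylation of biotinylated GST-cJun 1-79 at Ser73 with 10 µM ATP; on the % scale 0 is the no-effect control and ±100 the full control effect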
# Procedure, shortened: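 Kinase buffer: 20 mM Tris-HCl pH 7.6, 10 mM MgCl2, 1 mM DTT, 0.1 mM Na3VO4, 0.01% Tween-20; ATP 10 uM. Substrate biotin-GST-cJun(1-79), enzyme from activated HepG2 lysates. Detection by Ser73 phospho-antibody AlphaScreen.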
# [8] = biological target: 3',5'-cyclic-AMP phosphodiesterase 4B (Homo sapiens) (UniProt Q07343); assay: qHTS Assay for Inhibitors of PDE-IV (AID 607; active means well fitted activation curve with a large enough effect in the main read-out, with a control signal flat, not every such curve was filed as active; further: % of control where 0% means no effect); settings: HEK293 ACTOne CNG channel cells, membrane potential fluorescence; series mostly up to 22.9 µM
# 3',5'-cyclic-AMP phosphodiesterase 4B (Homo sapiens), sequence (Q07343 whole entry, looked up): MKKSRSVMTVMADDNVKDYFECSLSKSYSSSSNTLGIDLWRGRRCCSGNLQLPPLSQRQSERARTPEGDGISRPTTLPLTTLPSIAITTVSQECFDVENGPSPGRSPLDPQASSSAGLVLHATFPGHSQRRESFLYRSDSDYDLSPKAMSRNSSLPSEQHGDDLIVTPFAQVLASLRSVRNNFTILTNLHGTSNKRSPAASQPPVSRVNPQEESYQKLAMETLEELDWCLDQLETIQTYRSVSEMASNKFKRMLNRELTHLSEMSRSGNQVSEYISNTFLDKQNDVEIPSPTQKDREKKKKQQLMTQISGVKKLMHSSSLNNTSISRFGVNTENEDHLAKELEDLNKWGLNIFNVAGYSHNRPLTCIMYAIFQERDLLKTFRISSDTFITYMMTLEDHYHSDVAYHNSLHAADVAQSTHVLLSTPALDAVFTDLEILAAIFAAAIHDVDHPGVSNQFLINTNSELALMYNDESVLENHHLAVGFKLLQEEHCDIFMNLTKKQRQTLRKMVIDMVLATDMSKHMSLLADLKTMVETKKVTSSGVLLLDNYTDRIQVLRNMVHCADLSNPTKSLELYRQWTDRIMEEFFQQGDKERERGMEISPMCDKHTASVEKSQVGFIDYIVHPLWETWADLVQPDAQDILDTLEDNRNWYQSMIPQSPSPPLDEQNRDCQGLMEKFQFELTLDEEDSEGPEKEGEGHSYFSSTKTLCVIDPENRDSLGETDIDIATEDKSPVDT
# Procedure, shortened: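 The readout is membrane depolarisation from a cAMP-sensing CNG channel, detected with a potential dye at ex 535/em 590. Cells were HEK293-derived (endogenous PDE-IV) at 1000 cells/well, titrated up to 22.9 uM final.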
# [9] = biological target: Cytochrome P450 2C9 (Homo sapiens) (UniProt P11712); assay: qHTS Assay for Inhibitors and Substrates of Cytochrome P450 2C9 (AID 883; active means well fitted curve in the direction sought with a large enough effect; an effect the other way counts as inactive or inconclusive; further: nearly all actives have a fitted effect of over 60% in size; further: potency means the concentration at half of the fitted maximal effect; on activity change, negative = inhibition: on the % scale 0 is the no-effect control and ±100 the full control effect); settings: recombinant CYP2C9, luciferin-H luminescence, 60 min; series mostly up to 11.4 µM
# Cytochrome P450 2C9 (Homo sapiens), sequence (P11712 whole entry, looked up): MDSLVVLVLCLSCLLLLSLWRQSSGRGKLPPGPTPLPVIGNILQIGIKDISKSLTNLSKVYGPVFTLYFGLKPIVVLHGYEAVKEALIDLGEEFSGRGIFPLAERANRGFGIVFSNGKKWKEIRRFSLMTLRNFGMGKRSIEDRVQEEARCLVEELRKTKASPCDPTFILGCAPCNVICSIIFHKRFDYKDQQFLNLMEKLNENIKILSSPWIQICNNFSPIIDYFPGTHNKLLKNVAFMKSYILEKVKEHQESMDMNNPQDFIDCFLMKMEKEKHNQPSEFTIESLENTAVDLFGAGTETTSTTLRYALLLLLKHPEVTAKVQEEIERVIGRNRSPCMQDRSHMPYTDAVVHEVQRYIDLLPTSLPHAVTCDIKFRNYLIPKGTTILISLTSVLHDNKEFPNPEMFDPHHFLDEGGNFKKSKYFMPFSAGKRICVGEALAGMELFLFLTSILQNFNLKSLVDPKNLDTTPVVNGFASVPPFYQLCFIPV
# Procedure, shortened: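 Turnover of Luciferin-H (100uM, KM) by 10nM human CYP2C9 was measured over 60 min at 37C with NADPH regeneration; inhibitors and some substrates reduce luminescence. Data normalized to sulphaphenazole 57uM.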
# [10] = biological target: Cytochrome P450 3A4 (Homo sapiens) (UniProt P08684); assay: qHTS Assay for Activators of Cytochrome P450 3A4 (AID 885; active means well fitted curve in the direction sought with a large enough effect; an effect the other way counts as inactive or inconclusive; further: nearly all actives have a fitted effect of over 65% in size); settings: recombinant CYP3A4, Luciferin-PPXE luminescence, 60 min; series mostly up to 11.4 µM
# Cytochrome P450 3A4 (Homo sapiens), sequence (P08684 whole entry, looked up): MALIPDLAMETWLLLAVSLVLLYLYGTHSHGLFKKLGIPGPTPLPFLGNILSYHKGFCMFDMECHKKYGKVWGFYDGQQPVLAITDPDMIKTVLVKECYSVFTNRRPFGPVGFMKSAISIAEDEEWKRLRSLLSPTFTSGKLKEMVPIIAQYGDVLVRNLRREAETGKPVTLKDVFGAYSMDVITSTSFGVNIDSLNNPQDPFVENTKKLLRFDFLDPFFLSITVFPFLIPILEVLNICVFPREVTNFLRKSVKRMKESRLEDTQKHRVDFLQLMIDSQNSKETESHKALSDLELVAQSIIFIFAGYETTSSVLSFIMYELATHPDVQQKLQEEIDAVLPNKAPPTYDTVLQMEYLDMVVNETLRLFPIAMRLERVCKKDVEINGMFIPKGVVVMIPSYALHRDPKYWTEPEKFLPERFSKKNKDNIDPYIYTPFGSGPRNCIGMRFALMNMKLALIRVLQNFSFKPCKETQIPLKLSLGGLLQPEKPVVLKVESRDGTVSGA
# Procedure, shortened: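 Activators are scored by enhanced luminescence from CYP3A4 conversion of luciferin-PPXE (25uM, equal to KM) to luciferin, after 60 min at RT with an NADPH-regenerating system.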
# [11] = biological target: Cytochrome P450 2C19 (Homo sapiens) (UniProt P33261); assay: qHTS Assay for Inhibitors and Substrates of Cytochrome P450 2C19 (AID 899; active means well fitted curve in the direction sought with a large enough effect; an effect the other way counts as inactive or inconclusive; further: nearly all actives have a fitted effect of over 60% in size; further: potency means the concentration at half of the fitted maximal effect); settings: recombinant CYP2C19, luciferin-H EGE luminescence; series mostly up to 11.4 µM
# Cytochrome P450 2C19 (Homo sapiens), sequence (P33261 whole entry, looked up): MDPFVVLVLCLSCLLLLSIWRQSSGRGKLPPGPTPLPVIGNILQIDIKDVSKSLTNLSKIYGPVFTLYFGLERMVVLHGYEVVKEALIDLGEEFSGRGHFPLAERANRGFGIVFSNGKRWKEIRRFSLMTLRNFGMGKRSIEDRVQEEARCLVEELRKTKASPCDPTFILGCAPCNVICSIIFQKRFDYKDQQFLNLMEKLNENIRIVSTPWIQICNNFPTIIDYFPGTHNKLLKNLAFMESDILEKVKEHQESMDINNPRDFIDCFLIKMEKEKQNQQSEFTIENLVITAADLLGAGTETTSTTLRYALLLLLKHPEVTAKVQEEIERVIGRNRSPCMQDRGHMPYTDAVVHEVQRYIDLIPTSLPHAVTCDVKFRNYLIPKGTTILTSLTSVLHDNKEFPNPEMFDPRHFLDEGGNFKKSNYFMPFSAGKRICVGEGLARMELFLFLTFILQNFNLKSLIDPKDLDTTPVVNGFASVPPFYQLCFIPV
# Procedure, shortened: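 Reactions contain 5nM enzyme, 10uM Luciferin-H EGE (KM) and 50mM KPO4; compound preincubates 10 min at 37C, NADPH regeneration starts turnover for 60 min. Luminescence after detection reagent gives activity.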
# [12] = biological target: Cytochrome P450 3A4 (Homo sapiens) (UniProt P08684); assay: qHTS Assay for Inhibitors and Substrates of Cytochrome P450 3A4 (AID 884; active means well fitted curve in the direction sought with a large enough effect; an effect the other way counts as inactive or inconclusive; further: nearly all actives have a fitted effect of over 50% in size; further: potency means the concentration at half of the fitted maximal effect); settings: recombinant CYP3A4, Luciferin-PPXE luminescence; series mostly up to 57.1 µM
# Procedure, shortened: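 Luminescent readout of luciferin produced by CYP3A4 (20 nM) dealkylation of Luciferin-PPXE, 25 uM (its KM). NADPH-driven reaction ran 60 min at RT after 10 min compound preincubation; data scaled to 57 uM ketoconazole as 100% inhibition.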
# [13] = biological target: Cytochrome P450 2D6 (Homo sapiens) (UniProt P10635); assay: qHTS Assay for Inhibitors and Substrates of Cytochrome P450 2D6 (AID 891; active means well fitted curve in the direction sought with a large enough effect; an effect the other way counts as inactive or inconclusive; further: nearly all actives have a fitted effect of over 60% in size; further: potency means the concentration at half of the fitted maximal effect); settings: recombinant CYP2D6, luciferin-ME EGE luminescence; series mostly up to 11.4 µM
# Cytochrome P450 2D6 (Homo sapiens), sequence (P10635 whole entry, looked up): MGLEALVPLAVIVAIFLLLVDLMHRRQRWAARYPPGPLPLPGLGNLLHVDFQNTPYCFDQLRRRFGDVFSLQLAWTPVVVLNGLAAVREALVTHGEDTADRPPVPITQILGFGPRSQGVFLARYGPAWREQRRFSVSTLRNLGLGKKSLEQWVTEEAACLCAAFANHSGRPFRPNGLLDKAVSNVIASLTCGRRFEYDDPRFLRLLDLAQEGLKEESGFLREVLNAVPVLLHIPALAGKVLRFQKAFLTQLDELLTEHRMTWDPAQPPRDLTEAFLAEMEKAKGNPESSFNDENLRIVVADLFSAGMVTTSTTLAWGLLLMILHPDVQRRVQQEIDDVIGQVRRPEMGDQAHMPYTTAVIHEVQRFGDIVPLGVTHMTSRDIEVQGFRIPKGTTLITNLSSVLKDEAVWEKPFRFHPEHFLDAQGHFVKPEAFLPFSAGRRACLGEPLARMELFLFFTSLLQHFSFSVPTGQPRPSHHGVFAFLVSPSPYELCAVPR
# Procedure, shortened: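 Luminescent read-out of luciferin formed by 5 nM human CYP2D6 demethylating 30 uM Luciferin-ME EGE (Km level) over 60 min at room temperature after NADPH regeneration addition. Data normalized to full inhibition by 1.43 uM quinidine.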
SMILES,Potency [1] [µM],"activity change, negative = inhibition [2] [%]",Potency [3],"activity, negative = inhibition [4] [%]",Potency [5] [µM],Potency [6] [µM],Potency [7],Potency [8],Potency [9],Potency [10],Potency [11],"activity change, negative = inhibition [3]","activity change, negative = inhibition [12]",Potency [13],Potency [12]
N=C(N)SCc1nc(-c2ccc(Cl)cc2)no1,> 11.4,26,1.26 µM (active),17.8,> 46,> 9.22,inactive,inactive,3.98 µM (active),inactive,–,–,–,–,–
Cc1cc(OCc2nc(N)nc(N)c2-c2ccc(Cl)c(Cl)c2)ccc1[N+](=O)[O-],> 11.4,-18.3,5.01 µM (active),-17.5,> 46,> 9.22,inactive,inactive,1.58 µM (active),inactive,3.16 µM (active),–,–,–,–
Oc1ccc2ccccc2c1/C=C\c1ccc2c(Br)cc(Br)c(O)c2n1,> 11.4,-7.49,3.98 µM (active),1.04,> 46,> 9.22,inactive,inactive,2.51 µM (active),–,–,–,–,–,–
COc1ccc2cc1Oc1ccc(cc1)C[C@@H]1c3c(cc(OC)c4c3Oc3cc5c(cc3O4)CCN[C@H]5C2)CCN1C,> 11.4,-4.55,inactive,14.2,> 46,> 9.22,inactive,inactive,–,–,–,–,–,–,–
O=C(O)CCNc1ncnc2nc[nH]c12,> 11.4,8.82,inactive,-5.64,> 46,> 9.22,inactive,inactive,–,–,–,–,–,–,–
O[C@@H](c1cc(C(F)(F)F)nc2c(Cl)cc(Cl)cc12)[C@@H]1CCCCN1,> 11.4,14.2,3.98 µM (active),-0.0324,> 46,> 9.22,inactive,inactive,–,–,–,–,–,–,–
CCOC(=O)c1cnc(N(C)C)nc1SC(=N)N,> 11.4,-8.3,–,-0.214,> 46,> 9.22,inactive,inactive,–,–,–,-22.6% [at 2.29 µM],–,–,–
COc1ccc(CCCC(=O)O)c(C)c1,> 11.4,1.4,inactive,-0.975,> 46,> 9.22,inactive,inactive,inactive,–,inactive,–,-0.798% [at 11.4 µM],inactive,–
CC(C)c1ccc(/C(C(=O)O)=C(\O)C(=O)O)cc1,> 11.4,-1.43,inactive,-0.351,> 46,> 9.22,inactive,inactive,–,–,–,–,–,–,–
CC(C)C(=O)C(C)(C)CCc1ccccn1,> 11.4,27.3,2.51 µM (active),1.04,> 46,> 9.22,inactive,inactive,–,–,–,–,–,–,–
c1ccc(SC(Sc2ccccc2)c2ccc3c(c2)OCO3)cc1,> 11.4,-9.51,0.501 µM (active),-12,> 46,> 9.22,inactive,inactive,3.16 µM (active),inactive,0.0316 µM (active),–,–,3.16 µM (active),2.51 µM (active)
O=C(O)C[C@H]1OCC=C2C[N@@+]3([O-])CC[C@]45c6ccccc6N[C@@H]4[C@@H]1[C@H]2C[C@H]53,> 11.4,9.8,–,3.39,> 46,> 9.22,inactive,inactive,–,–,–,-14.3% [at 2.29 µM],–,–,–
CN(C)Cc1ccc(-c2cc3onc(-c4ccccc4)c3c(=O)n2C)cc1,> 11.4,12.1,inactive,-3.19,> 46,> 9.22,inactive,inactive,–,–,–,–,–,–,–
C[C@@H]1c2ccccc2Cn2cc3c(c21)C(=O)c1cccc(OP(=O)(O)OCc2ccccc2)c1C3=O,> 11.4,-3.62,3.16 µM (active),-19.6,> 46,> 9.22,inactive,inactive,–,–,–,–,–,–,–
